3T3 cytotox – Cytotoxic Profiling in NIH 3T3 Cell Line of Diverse Libraries Using Quantitative High-Throughput Screening; NIH 3T3 viability, CellTiter-Glo ATP luminescence, 48-72 h; Potency, µM (highest dose often 96.7 µM), for inactives: top-dose activity change, negative = cytotoxicity, actives largely listed as inhibitors; 94,000 compounds, 4.3% hits; AID 1345082, 2018; note: nearly all actives have a fitted effect of over 55% in size
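Mouse fibroblast NIH 3T3 cells, 400 per well, received compound via pintool and were incubated for 48 or 72 hr prior to CellTiter-Glo ATP luminescence measurement.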
hNpr1 antagonist – Natriuretic polypeptide receptor (hNpr1) antagonism - Primary qHTS; HEK293 hNpr1 GloSensor cGMP, ANP-stimulated luminescence; Potency, µM (doses to about 46.3 µM), inactives show at the top dose activity change, negative = inhibition, most hits filed as inhibitors; 76,000 compounds, 1.6% hits; calls by dose curve; note: nearly all actives have a fitted effect of over 60% in size
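Compound pre-incubated 30 min at room temperature on GloSensor-loaded HEK293 cells stably carrying hNpr1 and the pGS-40F cGMP biosensor. Stimulation uses hNppA at 0.1 nM final; luminescence is taken at baseline and 20 min post-agonist.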
GPT2 inh – Primary qHTS assay for inhibitors of Glutamate pyruvate transaminase 2 (GPT2); Alanine aminotransferase 2 (Homo sapiens), Q8TD30; Recombinant GPT2, coupled pyruvate oxidase/HRP Amplex Red fluorescence; 100,000 compounds, 0.25% hits; Potency, µM (doses to about 57.7 µM), without a hit: top-dose activity change, negative = inhibition, most hits filed as inhibitors; note: nearly all actives have a fitted effect of over 60% in size
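Fluorescence of coupled pyruvate oxidase/HRP/Amplex Red system (50uM Amplex, 30 min, dark) reports pyruvate formed by GPT2. Enzyme reaction: 10ng/uL GPT2, 2mM L-alanine, 250uM a-KG, 30 min room temperature, pH 7.5; 50uM AOA control.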
FLuc inh – Firefly luciferase inhibition profiling of diverse chemical library using quantitative high-throughput screening; Luciferin 4-monooxygenase (Photinus pyralis), P08659; purified P. pyralis luciferase, luminescence, biochemical; Potency, µM (top dose mostly 115 µM), hits mostly inhibitors; 76,000 compounds, 2.5% hits; AID 1347043, 2019; note: nearly all actives have a fitted effect of over 65% in size
Target sequence (P08659 whole entry, looked up): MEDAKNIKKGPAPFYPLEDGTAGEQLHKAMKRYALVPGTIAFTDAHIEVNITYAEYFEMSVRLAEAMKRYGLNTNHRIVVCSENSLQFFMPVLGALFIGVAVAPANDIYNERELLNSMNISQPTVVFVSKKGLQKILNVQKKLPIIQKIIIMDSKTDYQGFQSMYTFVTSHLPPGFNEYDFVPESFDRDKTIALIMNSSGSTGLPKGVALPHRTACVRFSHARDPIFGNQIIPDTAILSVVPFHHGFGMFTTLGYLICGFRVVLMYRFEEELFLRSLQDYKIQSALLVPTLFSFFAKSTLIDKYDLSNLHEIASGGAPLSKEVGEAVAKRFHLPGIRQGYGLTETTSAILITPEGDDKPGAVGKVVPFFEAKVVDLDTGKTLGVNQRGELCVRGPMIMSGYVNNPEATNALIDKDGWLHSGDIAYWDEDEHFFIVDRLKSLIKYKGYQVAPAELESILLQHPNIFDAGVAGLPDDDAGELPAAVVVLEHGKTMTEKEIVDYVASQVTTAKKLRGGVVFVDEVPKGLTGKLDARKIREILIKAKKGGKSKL
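Purified 10nM P. pyralis luciferase with 10uM D-luciferin and 10uM ATP in 50mM Tris acetate pH 7.5, 10mM Mg acetate, 0.01% Tween-20, 0.05% BSA. qHTS titration; luminescence read by CCD imager.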
HEK293 tox – Cytotoxic Profiling in HEK 293 Cell Line of Diverse Libraries Using Quantitative High-Throughput Screening; HEK 293 viability, ATP luminescence (CellTiter-Glo), 48-72 h; Potency, µM (highest dose often 115 µM), for the others: top-dose activity change, negative = cytotoxicity, most hits filed as inhibitors; 94,000 compounds, 6.6% hits; AID 1345083, 2018; note: nearly all actives have a fitted effect of over 60% in size
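250 HEK 293 cells/well; compound by pintool; incubated 48 or 72 hr at 37 degree Celsius; CellTiter-Glo added, 10 min RT, luminescence imaged.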
* marks the source's active call; other numbers are inactive results; i = inactive; u = inconclusive; x = no result shown; [ ] = remark or other dose. This is a sample that favours compounds with a hit; in the whole collection about 10% have one here. Unless noted, calls come from the whole dose curve; as a rule, active = well fitted curve in the direction sought with a large enough effect; inconclusive = small, poorly fitted or top-dose-only effect, or another doubt; inactive = no such curve, though single readings can be large; an effect the other way counts as inactive or inconclusive. % is set by controls: 0 for no effect and ±100 for the full control effect; potency is the fitted concentration of half-maximal effect.

SMILES	3T3 cytotox	hNpr1 antagonist	GPT2 inh	FLuc inh	HEK293 tox
CC(=O)Nc1cccc(C(=O)N2CCC(n3cc(-c4nc(C5CC5)no4)nn3)C2)c1 (stereo not drawn)	-18.9%	2.6%	-9.5%	i	-3.4%
CC1=C[C@@H](CNCCN(C)C)[C@H](C(C)C)C[C@H]1Cc1nnc(C)o1	1.2%[174 µM]	-2.8%[70.6 µM]	-6.5%[88.5 µM]	i	-2.0%[172 µM]
O=C(Nc1ccc2c(N3CCOCC3)ncnc2c1)c1cccc(Cl)c1	7.08µM*	-2.8%	-4.4%	i	u
COC[C@@H]1CN(CCCc2ccccc2)C[C@H]1C(N)=O	-15.3%	11.3%	i	i	-23.1%
Cc1cccc(C(=O)N2CCCCC2c2nc(C3CC3)n[nH]2)c1 (stereo not drawn)	-23.3%	x	-4.2%	x	-2.5%
CC(=O)N1CCN(Cc2ccccc2-c2cccnc2)CC1	-13.2%[138 µM]	x	-0.3%[88.5 µM]	x	-0.6%[172 µM]
CS(=O)(=O)NCCc1ccc(CC2CCN(C(=O)CC3CCCC3)CC2)cc1	39.8µM*	x	i	x	u
COc1ncccc1-c1cc(-c2ccncc2)c2cncn2c1	28.2µM*	2.3%[70.6 µM]	-9.1%[88.5 µM]	i	u
COc1ccccc1CCC(=O)N1CCCN(c2cc(-c3ccc(Cl)cc3)[nH]n2)CC1	35.5µM*	-26.3%	u	i	u
O=C(NCc1cccc(F)c1)C1CCN(c2nccc(Nc3ccccc3Cl)n2)CC1	u	x	i	x	44.7µM*
COc1ccc(C2Cn3nnc(-c4noc(COc5ccccc5)n4)c3CO2)cc1 (stereo not drawn)	-12.3%	-5.9%	0.1%	i	-27.1%
C=CCn1cc2c3c(cccc31)[C@H](CC(C)C)N[C@H](C(=O)NCCCN1CCCC1=O)C2	u	0.9%	u	i	39.8µM*
CS(=O)(=O)c1cnc(NCCCc2ccccc2)nc1C1CCCNC1 (stereo not drawn)	u	0.3%	i	i	u
CC(C)c1ccc(CC(=O)N2CCCc3ncc(C(=O)NCc4cccc(Cl)c4)cc32)cc1	u	-12.8%	-12.0%	i	u
CC(C)C1=NOC2(CCN(Cc3c[nH]c4ccccc34)CC2)C1	-1.9%	x	-2.4%	x	-1.1%
COc1ccc(CCC(=O)N2C[C@@H](Oc3cccnc3)C[C@H]2C(=O)N2CCOCC2)cc1	-6.2%	x	i	x	i
Cc1nn2c(c1-c1ccccc1-c1ccccc1)N(Cc1ccc(C(=O)O)s1)CCC2	-8.9%[138 µM]	1.7%[70.6 µM]	-11.0%[88.5 µM]	i	u
CN1CCN(c2ccc3ncc(Nc4ccccc4-c4ccccc4)n3n2)CC1	25.1µM*	u	u	i	39.8µM*
CC(=O)NC1(C)CCN(Cc2ccccc2-c2ccc3ccccc3c2)C1 (stereo not drawn)	79.4µM*	-16.7%[70.6 µM]	2.7%[88.5 µM]	i	u
CNC(=O)N1CCC(C2CCN(C(=O)CCc3c(C)nn(C)c3C)C2)CC1 (stereo not drawn)	-22.1%	x	i	x	-0.9%
COCC1CN(C(=O)c2ccc(Cc3c(C)noc3C)o2)CC12CCNCC2 (stereo not drawn)	-10.8%	3.6%	i	i	-20.7%
COCCn1c(=O)c(C(=O)N2CCN(Cc3ccccc3)CC2)nc2cccnc21	i	x	-10.4%	x	-2.7%
Cc1noc(C)c1CC(=O)NC1CCCc2c1[nH]c1c(Cl)cccc21 (stereo not drawn)	20µM*	-11.0%	3.9%	i	u
Cc1ccsc1C(=O)N1CCC(n2cc(-c3nc(-c4ccccc4)no3)nn2)CC1	-28.1%	u	i	i	39.8µM*
CCOc1ccc(CN2CCC3(CC2)Cc2ccccc2CNC3=O)cc1	-17.1%	x	i	x	u
SMILES	3T3 cytotox	hNpr1 antagonist	GPT2 inh	FLuc inh	HEK293 tox
Cn1cc(CN2CCNc3cnc(-c4ccccc4)cc3C2)cn1	31.6µM*	-0.5%[70.6 µM]	0.5%[88.5 µM]	i	u
Cc1noc(C)c1-c1cc2c(cc(C)n2CCN(C)C)c(-c2ccsc2)n1	u	3.6%[70.6 µM]	-1.0%[88.5 µM]	i	-4.8%[172 µM]
c1cc(-c2nnc([C@H]3CCN(C4CCCCC4)C3)o2)ccn1	-12.0%[138 µM]	-15.8%[70.6 µM]	i	u	-18.8%[172 µM]
CCOC(=O)C1CCCN(C(=O)c2cn3cc(-c4ccc(C)cc4)sc3n2)C1 (stereo not drawn)	-27.1%	x	i	x	u
O=C(Nc1ccccn1)[C@@H]1C[C@@H](c2ccc(F)cc2)N(Cc2ccccc2)C1	u	u	-27.3%[88.5 µM]	i	u
Cc1ccc(CN2C[C@@H]3C[C@H]2C(=O)N(CC2CC2)c2ccccc2O3)cc1	100µM*	-18.4%[70.6 µM]	-17.0%[88.5 µM]	i	100µM*
CN1C(=O)C2(CCN(Cc3ccccc3)C2)c2ccccc21 (stereo not drawn)	u	0.0%[70.6 µM]	-2.2%[88.5 µM]	i	100µM*
CCC1=C(C(=O)OC)C(c2ccc(C)cc2C)N2C(CC(=O)N3CCCC3)=CSC2=N1 (stereo not drawn)	-31.2%	u	i	i	u
CNC(=O)CCC1CCCN(S(=O)(=O)c2cccc(F)c2)C1 (stereo not drawn)	2.3%	1.2%	1.0%	i	5.5%
CC(C)C(=O)NCCNC(=O)c1ccc(-c2cccc(C(F)(F)F)c2)cc1	-23.2%	x	x	x	u
Cc1ccc(-c2cnc([C@@H]3COCCN3Cc3ccccc3F)[nH]2)cc1	u	-17.4%[70.6 µM]	-3.9%[88.5 µM]	i	u
c1cnn(-c2ccc(-c3nc(C4CCOC4)no3)cc2)c1 (stereo not drawn)	-23.3%	u	-10.8%	15.8µM*	u
CN1CCOc2c(C(=O)NCc3cnn(C)c3)cc(-c3cccnc3)cc21	35.5µM*	-15.2%[70.6 µM]	3.4%[88.5 µM]	i	u
CC(=O)N1CC2(CCCN(Cc3cc4ccccc4[nH]3)C2)Cc2ccccc21 (stereo not drawn)	25.1µM*	x	4.2%	x	u
c1csc(CN2CC[C@H](c3nc4ccccc4[nH]3)C2)c1	100µM*	-27.7%[70.6 µM]	-20.4%[88.5 µM]	u	u
CN(c1cc(=O)c2ccnc(-c3cccc(CO)c3)c2o1)C1CCOCC1	25.1µM*	0.7%[70.6 µM]	-19.7%[88.5 µM]	i	-8.9%[172 µM]
